Screens as filed in PubChem.
Sfp inh: blocks B. subtilis Sfp PPTase activity. Biochemical Sfp PPTase activity, qHTS. Potency, µM, inactives show largest response in the series, negative = inhibition, most hits filed as inhibitors. 310,000 tested, 3.5% active. AID 1490;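 note: the enzyme is Sfp with the accession as filed and its product quenches rhodamine fluorescence; potency is the fitted concentration of half-maximal effect; 0% = enzyme reaction without inhibitor and -100% = no enzyme wells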
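After 15 min at room temperature with compound, 15 nM Sfp received 5 uM rhodamine-CoA plus 12.5 uM BHQ-2-ybbR (50 mM Hepes pH 7.6, 10 mM MgCl2). Rate came from the fluorescence difference over 30 min, ex 525/em 598 nm.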
uPA generation: cell surface uPA generation inhibition; cell surface uPA generation assay, qHTS; Potency, µM (top dose mostly 38.3 µM), without a hit: at the highest dose activity change, negative = inhibition, most hits filed as inhibitors; 330,000 tested, 0.31% active; active = well fitted inhibition curve with a large enough effect; inconclusive = small, poorly fitted or top-dose-only effect; inactive = no such curve, though single readings can be large or run the other way; tested in mouse RAW 264.7 cells; note: potency is the fitted concentration of half-maximal effect; % is set by controls: 0 for no effect and ±100 for the full control effect; nearly all actives have a fitted effect of over 55% in size
ClpP mod: qHTS Assay for Activators of ClpP; ATP-dependent Clp protease proteolytic subunit (Bacillus subtilis (strain 168)), P80244; purified B. subtilis ClpP, FRET peptide cleavage, 20 min; Potency, µM (titrated, usually from 57.5 µM), inactives show top-dose activity change, negative = active; 340,000 tested, 1.9% active; active = well fitted falling curve with a large enough effect; inconclusive = small, poorly fitted or top-dose-only effect; inactive = no such curve, though single readings can be large or run the other way; note: potency is the fitted concentration of half-maximal effect; the source files actives as falling curves though it sought activators and does not explain the sign; nearly all actives have a fitted effect of over 65% in size
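ClpP 10 microg/mL final, pH 8 Tris/KCl buffer with BSA, glycerol, Tween-20; compound pinned in; FRET-FV substrate; RT 20 min; Ex320/Em430; ΔFRET vs ADEP 5.8 microM, DMSO, no enzyme.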
TCR activator: activates T cell receptor signaling | primary human leukocytes, anti-CD3, IL-2 HTRF, 48 h | Potency, µM (titrated, usually from 9.22 µM), without a hit: at the top dose activation of IL-2 secretion, usual class: activators | 330,000 tested, under 10 active; note: % of control where 0% means no effect
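Primary human leukocytes were stimulated with a-CD3 beads plus compounds for 48 hr without co-stimulation; secreted IL-2 was quantified by HTRF using a-IL-2-K (europium cryptate) and a-IL-2-d2, excited at 320nm with acceptor emission read at 665nm.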
Sfp PPTase conf: confirmation of Bacillus subtilis Sfp PPTase inhibitors; shares compounds with Sfp inh; 380 tested, 79% active; Potency, µM (highest dose often 114 µM), for the others: at the highest dose activity change, negative = inhibition, most hits filed as inhibitors; Sfp PPTase enzymatic assay, qHTS titration;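 note: potency is the fitted concentration of half-maximal effect; plate controls were uninhibited Sfp reaction for no effect and no enzyme control for full effect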
Sfp gel assay: Blocks Sfp PPTase activity, gel read-out. shares compounds with Sfp inh. purified Sfp, gel-based phosphopantetheinylation read-out. Potency, µM, hits mostly inhibitors. 210 tested, 20% active;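 active = potency below 100 µM; inconclusive = dose-dependent response but potency above 100 µM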;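 note: band intensities scaled against SCH202676 control wells before curve fitting; potency is an IC50 for inhibitors of Sfp transfer activity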
Numbers without * were called inactive; i = inactive; u = inconclusive; x = not tested or not shown; ! = not confirmed by another sample; [ ] = dose if it differs, or a comment. Most compounds without a hit are left out; they make up all but 4.2% or so of the library. Unless noted, calls come from the whole dose curve; as a rule, active = well fitted curve in the direction sought with a large enough effect; inconclusive = small, poorly fitted or top-dose-only effect, or another doubt; inactive = no such curve, though single readings can be large; an effect the other way counts as inactive or inconclusive.

SMILES	Sfp inh	uPA generation	ClpP mod	TCR activator	others
CCOCCSc1nc2c(c(-c3cccs3)c1C#N)CC/C2=C/c1cccs1	35.5µM*	-3.4%	-0.6%	4.2%[46.1 µM]
c1cncc(C2CCCCN2Cc2ccc3c(c2)OCO3)c1 (stereo unspecified)	-0.7%	-0.2%	-2.8%	10.6%
Cc1cc(N2CCOCC2)ccc1/C=C1\C(=O)NC(=O)N(c2ccccc2)C1=O	35.5µM*	0.6%	x	-4.2%
C=CCN1C(=O)/C(=C\c2ccc(N3CCOCC3)o2)C(=O)NC1=S	56.2µM*	-3.4%	-25.7%	-4.9%[46.1 µM]
c1ccc2c(CCNC3=NCCC3)c[nH]c2c1	u	0.3%	-0.3%	-0.3%
CC(C)n1cnc2c(C(=O)N[C@H]3CN4CCC3CC4)cc(Cl)cc21	-4.8%	x	x	x
Cc1ccc(/C=C2\C(=O)NC(=S)N(c3cccc(F)c3)C2=O)o1	17.8µM*	-16.1%	-2.9%	0.5%
Cc1ccc(/C=C2\C(=O)NC(=O)N(Cc3ccccc3Cl)C2=O)o1	70.8µM*	-9.1%	-0.1%	-1.3%
CCN1C(=O)/C(=C\c2ccc([N+](=O)[O-])s2)C(=O)NC1=S	10µM*	x	x	x
Clc1ccc(COC(Cn2ccnc2)c2ccc(Cl)cc2Cl)cc1 (stereo unspecified)	56.2µM*!	u	1.5%	0.2%	Sfp PPTase conf=u;Sfp gel assay=i
CC1O[C@@H](O[C@@H]2C(O)C[C@H](O[C@@H]3C(O)C[C@@H](OC4CC[C@@]5(C)C6CC[C@]7(C)C(C8=CC(=O)OC8)CC[C@@]7(O)C6CC[C@@H]5C4)OC3C)OC2C)CC(O)[C@H]1O (stereo partly specified)	1.9%	x	x	x
CC(C)CC(N)C1(c2ccc(Cl)cc2)CCC1 (stereo unspecified)	12.9%	x	x	x
Cc1ccccc1NC(=O)NCCN1CC1	-11.7%	3.2%	-1.2%	0.3%
Nc1ccnn1C1CCNCC1	17.8µM*	4.1%	1.0%	2.1%	Sfp PPTase conf=u;Sfp gel assay=i
CC/C=C\C/C=C\C/C=C\C/C=C\C/C=C\CCCC(=O)NCCCC(=O)O	17.7%	x	x	x
COc1ccc(-n2c(=O)[nH]c3ccccc3c2=O)c(OC)c1	-12.2%	1.0%	-6.6%	1.3%
CCOC(=O)c1c(/N=C/c2c(O)n(-c3ccccc3F)c(=S)[nH]c2=O)sc2c1CCCC2	12.6µM*	0.2%	-2.0%	1.8%	Sfp PPTase conf=18.7µM*
O=C(NC1CCN(Cc2ccccc2)CC1)c1cccc(S(=O)(=O)Nc2ccc(SC(F)F)cc2)c1	x	u	0.9%	6.5%
O=C1NC(=O)N(c2ccccc2F)C(=O)/C1=C/c1ccc(Oc2ccc([N+](=O)[O-])cn2)cc1	50.1µM*	15.0%	-0.5%	2.2%
O=C(OCCc1ccccc1)c1cc(O)c(O)c(O)c1	x	u	-2.0%	-0.6%
CC(C)(C)n1cccc1/C=C1\C(=O)NC(=O)N(c2ccccc2)C1=O	-26.9%	-0.5%	-13.0%	11.3%[46.1 µM]
C[N+]1(C)[C@@H]2CC[C@H]1CC(OC(=O)[C@@H](CO)c1ccccc1)C2 (stereo partly specified)	39.8µM*!	5.0%	1.3%	13.1%
COc1cc(N2CCOCC2)ccc1C=C1C(=O)NC(=O)NC1=O	56.2µM*	7.3%	x	-7.0%[46.1 µM]
Cc1nc(-c2ccc(-c3ccc(C(=O)N4CCc5cc6c(cc54)C4(CCN(C)CC4)CO6)cc3)c(C)c2)no1	63.1µM*	x	x	x
CN1/C(=C\C=C2C(=O)NC(=O)NC2=O)C(C)(C)c2ccccc21	10.0%	u	-0.2%	2.8%
SMILES	Sfp inh	uPA generation	ClpP mod	TCR activator	others
CCCCN1C(=O)NC(=O)/C(=C/c2cnc(SC)nc2)C1=O	25.1µM*	5.2%	-0.8%	-2.7%
COc1ccc(-n2c(SCCN(C)C)nc3ccccc3c2=O)cc1	-7.3%	-3.7%	x	-2.9%
CCC(C)N1C(=O)/C(=C\c2cc3c4c(c2)CCCN4CCC3)C(=O)NC1=S (stereo unspecified)	u	0.2%	-2.3%	3.7%
CC(C)n1c(/C=C/[C@H](O)C[C@H](O)CC(=O)O)c(-c2ccc(F)cc2)c2ccccc21	6.9%	1.41µM*	3.7%	3.4%
COCC1CCCN(C(=O)c2cc(COc3ccc4ncccc4c3)on2)C1 (stereo unspecified)	6.8%	u	-15.8%	4.3%
c1ccc(N2CCC3(CCNCC3)CC2)nc1	-7.2%	x	x	x
C#C[C@]1(O)CC[C@H]2[C@@H]3CCC4=CC(=O)CCC4(C)[C@H]3CCC21C (stereo partly specified)	29.6%	x	x	x
O=c1[nH]c2ccccc2n1C1CCN(CCCC(c2ccc(F)cc2)c2ccc(F)cc2)CC1	44.7µM*!	u	-1.0%	-2.5%	Sfp PPTase conf=41.8µM*;Sfp gel assay=u
CCCCC/C=C\C/C=C\C/C=C\C/C=C\CCCC(=O)NCc1ccoc1	22.4µM*	x	x	x
COc1ccc(OC)c(-n2c(O)c(/C=C3\C=Nc4ccccc43)c(=O)[nH]c2=O)c1	50.1µM*	1.8%	x	-2.2%
NC1CCCC[C@@H]1N (stereo partly specified)	-10.1%	x	x	x
O=S(=O)(Nc1ccc(-c2nc3ccccc3o2)cc1)c1ccccc1	-16.1%	-1.7%	28.2µM*	-1.9%
Cc1cc(/C=C2\C(=O)NC(=O)N(c3ccc(Cl)cc3)C2=O)c(C)n1-c1sc2c(c1C#N)CCCC2	31.6µM*	17.3%	4.0%	2.4%[46.1 µM]
CC(C)Oc1cc(-n2nc(C(C)(C)C)oc2=O)c(Cl)cc1Cl	1.7%	x	x	x
Cc1ccc(/C=C2\C(=O)NC(=O)N(CCc3ccc(F)cc3)C2=O)s1	-11.1%	3.0%	-0.2%	-2.1%
CN1C(=O)NC(=O)/C(=C\C=C\c2ccccc2[N+](=O)[O-])C1=O	17.8µM*	-4.7%	x	-4.9%
CN1C(=O)C(Cc2ccsc2)C(=O)N(C)C1=O	28.2µM*	3.4%	u	0.2%
O=C1NC(=O)C(=Cc2ccc(-c3ccc(S(=O)(=O)N4CCOCC4)cc3)o2)C(=O)N1	8.91µM*	-0.1%	0.6%	5.8%
CN1C(=O)/C(=C\c2ccc(N3CCCCC3)o2)C(=O)NC1=S	-14.0%	-4.7%	-1.2%	-1.4%
CN(C)S(=O)(=O)N1CCC(Oc2cccc(C(=O)NCCC3=CCCCC3)c2)CC1	1.5%	u	25.1µM*	3.9%
O=C1NC(=O)C(=Cc2ccc(N3CCOCC3)cc2)C(=O)N1	-8.1%	2.5%	x	5.0%
C=C(C)[C@H]1O[C@H]2CC[C@@]3(C)[C@@](O)(CC[C@H]4[C@@H]5OC(C)(C)[C@H]6C[C@@H]7C(=C)Cc8c(Cl)cc9[nH]c(c5c9c8[C@@]76O)[C@@]43C)[C@]23O[C@@H]3[C@H]1O	16.3%	x	x	x
